IL1B secr inh = inhibitors of inflammasome signaling (IL-1 beta secretion); THP-1 LPS/ATP IL-1B secretion, AlphaLISA, 16 h; active compounds read low; activity change, % at 57.5 µM; hit rate 4.7% among 360,000; in the data active = activity change below about -50%; inconclusive = mostly about -30% to -49%
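Secreted IL-1B measured by AlphaLISA bead assay after 16 h compound exposure of THP-1 cells; compounds (final up to 57.5 uM) added 1 h before LPS (250 ng/mL) and ATP (1.25 mM) stimulation; lower signal means less secretion.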
HT1080NT lethal = kills 2HG-producing HT-1080-NT fibrosarcoma cells; HT-1080-NT fibrosarcoma viability, CellTiter-Glo ATP luminescence, 48 h; Potency, µM (doses to about 46.1 µM), for the others: at the highest dose activity, negative = less viability, actives largely listed as cytotoxic; hit rate 1.6% among 360,000;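 note: NT is the 2HG producing partner of a matched IDH1 knockdown line; potency is the fitted concentration of half-maximal effect; 0% = DMSO-treated cells and -100% = media-only wells without cells; nearly all actives have a fitted effect of over 55% in size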
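Compounds were tested in concentration-response format on HT-1080-NT cells for 48 hours at 37 degrees C. Cell viability came from CellTiter-Glo luminescence; curves were classified by r2, response magnitude and activity.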
TDP1 cell noCPT = qHTS for Inhibitors of human tyrosyl-DNA phosphodiesterase 1 (TDP1): qHTS in cells in absence of CPT. DT40 Tdp1-/- hTDP1 cells, no CPT, ATP luminescence, 48 h. Potency, µM (series often up to 46.2 µM), inactives show at the highest dose activity change, negative = growth inhibition, most hits filed as inhibitors. hit rate 15% among 420,000; note: potency is the fitted concentration of half-maximal effect; nearly all actives have a fitted effect of over 55% in size
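Readout: luminescence from CellTiter-Glo after 30 min in the dark at RT. Cells: DT40 Tdp1-/- with stable hTDP1, 400/well. Exposure: compounds alone, ≥48 hr, 37 °C.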
ELG1 DNA repair = inhibitors of ELG1-dependent DNA repair in HEK293T cells; hit rate 2.3% among 330,000; Potency, µM (highest dose often 46.1 µM), inactives show at the top dose activity change, negative = inhibition, most hits filed as inhibitors; HEK293T ELG1-luciferase reporter, luminescence, 16 h; DNA damage induced by 5-fluorouridine; note: potency is the fitted concentration of half-maximal effect; nearly all actives have a fitted effect of over 55% in size
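5-Fluorouridine DNA damage + compound/DMSO, 2,000 cells/well, 16 h, 37 °C/5% CO2. ONE-Glo, 30 min RT, luminescence. Readout = decrease in reporter signal.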
TDP1 cell CPT = growth inhibition of DT40 Tdp1-/-;hTDP1 cells with camptothecin (screen for TDP1 inhibitors). chicken DT40 Tdp1-/-;hTDP1 cells + 20 nM CPT, ATP luminescence, 48 h. Potency, µM (titrated, usually from 46.2 µM), for the others: at the highest dose activity change, negative = growth inhibition, most hits filed as inhibitors. hit rate 12% among 420,000. AID 686979; note: potency is the fitted concentration of half-maximal effect; nearly all actives have a fitted effect of over 55% in size
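Chicken DT40 Tdp1-/- cells complemented with human TDP1, 400 cells/well, exposed to compounds plus 20 nM camptothecin for at least 48 h at 37 C; viability read as ATP content by CellTiter-Glo luminescence.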
HT1080 IDH1KD tx = HT-1080 IDH1 knockdown cell toxicity (counter line). HT-1080 IDH1 knockdown viability, ATP luminescence, 48 h. Potency, µM (titrated, usually from 46.1 µM), for inactives: at the highest dose activity, negative = toxicity, hits mostly cytotoxic. hit rate 2% among 360,000. AID 686971;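 note: potency is the fitted concentration of half-maximal effect; 0% = DMSO wells and -100% = cell-free medium wells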
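Cytotoxicity counter-line: IDH1KD HT-1080, 48 h, CellTiter-Glo. Curves classed by r2, magnitude and activity.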
Starred values were filed as active, the others as inactive; ? = inconclusive; nt = not tested or not shown; [ ] = another dose, or the depositor's remark. Shown are actives, neighbours in structure and some others; about 19% of the full set was active somewhere. Unless noted, calls come from the whole dose curve; as a rule, active = well fitted curve in the direction sought with a large enough effect; inconclusive = small, poorly fitted or top-dose-only effect, or another doubt; inactive = no such curve, though single readings can be large; an effect the other way counts as inactive or inconclusive. Unless noted, % is set by controls: 0 for no effect and ±100 for the full control effect.

SMILES	IL1B secr inh	HT1080NT lethal	TDP1 cell noCPT	ELG1 DNA repair	TDP1 cell CPT	HT1080 IDH1KD tx
CN1CCN(CCCOc2ccc(-c3ccccc3)cc2)CC1	-82*	23µM*	16µM*	?	?	16µM*
COc1ccccc1NC(=S)N(Cc1ccco1)Cc1cc2ccc(C)c(C)c2[nH]c1=O	11	?	0.58µM*	?	0.58µM*	?
Cc1nc(C)c(C(=O)N2CCc3c(cnc(C)c3CNC(=O)c3cncs3)C2)s1	nt	nt	-9%	nt	16%[9.04 µM]	nt
CCc1ccc(Nc2nc3c(S(=O)(=O)c4cccc(Cl)c4)nnn3c3ccsc23)cc1	nt	nt	4.6µM*	nt	6.5µM*	nt
C[C@@H]1CN([C@H](C)CO)C(=O)CCCn2cc(nn2)CO[C@H]1CN(C)C(=O)Nc1cccc(F)c1	27	7%	11%	nt	7%	3%
COCCn1c(=O)[nH]c2cc(C(=O)NCCN3CCN(c4ccc(OC)cc4)CC3)ccc2c1=O	15	1%	?	9.2µM*	-27%	-1%
COc1ccc(C2N(c3ccc4c(c3)OCCO4)C(=O)C2(F)F)cc1OC (stereo unspecified)	-79*	3%	-2%	5%	-17%	-7%
O=C1CC(Sc2ncccn2)C(=O)N1c1ccccc1 (stereo unspecified)	-3	5%	?	17%	14µM*	3%
COc1ccc(Nc2nc(NCCN3CCOCC3)nc(Nc3ccc(OC)cc3)n2)cc1	-91*	-29%	14µM*	?	11µM*	-13%
CCCC(=O)N1c2ccccc2C(=C2SC(C(=O)OC)=C(C(=O)OC)S2)C(=S)C1(C)C	6	0%	26µM*	?	15µM*	5%
CCOC(=O)c1sc(=NC(=O)c2ccco2)n(C)c1C	56	-4%	-15%	?	6%	-6%
Nc1ccc(-c2cc3ccccc3oc2=O)cc1	-18	6%	0%	15%	-8%	24%
Cc1ccc(Cl)cc1N1CCN(C(=O)c2cc(S(=O)(=O)N3CCC(C)CC3)cn2C)CC1	nt	nt	15µM*	nt	23µM*	nt
CCc1ccc(NC(=O)CC2C(=O)N(c3cccc(C)c3)C(=O)N2Cc2ccco2)cc1 (stereo unspecified)	nt	nt	26µM*	nt	16µM*	nt
O=C(Nc1ccc(F)c(F)c1)c1cc(S(=O)(=O)NC2CCCCCC2)ccc1F	nt	nt	21µM*	nt	21µM*	nt
COc1ccc(-c2ccc(C(=O)NCC3CCOCC3)c3occc23)c(C)c1	-11	-16%	?	nt	?	?
Cc1ccc(NC(=O)c2ncn(CCCNCCCN(C)C)n2)cc1C	0	-11%	?	nt	?	-2%
COc1ccc2nc(SCC(=O)Nc3ccc4sc(C)nc4c3)c(C#N)cc2c1	13	2%	8.2µM*	?	13µM*	-1%
O=c1c2ccccc2sn1-c1ccc(S(=O)(=O)N2CCCCC2)cc1	-91*	2%	16µM*	nt	2.1µM*	0%
COc1ccccc1OCC1CNC(=O)O1 (stereo unspecified)	nt	nt	6%	nt	8%	nt
COc1ccc2c(c1)CCc1cnc(-n3ncc(C(=O)N4CCN(CCO)CC4)c3C3CC3)nc1-2	nt	nt	-18%	nt	6%	nt
CN(CC(=O)Nc1ccc(Cl)c(C(F)(F)F)c1)C(=O)c1ccc(S(=O)(=O)N2CCOCC2)cc1	73	-24%[9.24 µM]	6.5µM*	nt	4.6µM*	10µM*
COc1ccc(NC(=O)c2cc(-c3ccccc3)nc3c2cnn3C(C)C)c(OC)c1	-11	-10%	?	?	?	3%
O=C(CN1CCCC1)Nc1ccc(Cl)cc1C(F)(F)F	-11	0%	?	10%	23µM*	2%
COc1cc(C2C3=C(CC(C)(C)CC3=O)N(C)C3=C2C(=O)CC(C)(C)C3)cc(Br)c1O	-8	-2%	-15%	-4%	-6%	-3%
SMILES	IL1B secr inh	HT1080NT lethal	TDP1 cell noCPT	ELG1 DNA repair	TDP1 cell CPT	HT1080 IDH1KD tx
Cc1cccc(C)c1OCc1cc(=O)n2c3c(sc2n1)CCCC3	nt	nt	?	nt	-29%	nt
COc1ccc(CN2CCNC(=O)C2CC(=O)NCc2cn3ccc(C)cc3n2)c(OC)c1 (stereo unspecified)	-17	-1%	-11%	-3%	3%	12%
COc1ccc(Nc2cc3n(c(=O)n2)CCc2cc(OC)c(OC)cc2-3)c(C)c1	0	-16%	15µM*	?	?	-3%
O=C(CN1C(=O)N/C(=C\c2ccccc2OCc2ccc(C(=O)O)cc2)C1=O)Nc1ccccc1F	-17	-18%	-15%	3%	-10%	1%
CCOC(=O)C1CCN(S(=O)(=O)c2ccc3c(c2)CC(C)N3C(=O)C2CC2)CC1 (stereo unspecified)	32	-15%	?	-6%	-30%	-21%
Cc1ccccc1-c1ncnn1-c1sc2c(c1C#N)CCCCC2	nt	nt	-16%	nt	-25%	nt
Cc1ccc(-c2ccc(C3C(C#N)=C(N)Oc4n[nH]c(C)c43)o2)cc1 (stereo unspecified)	2	-20%	?	?	?	-15%
OCCCn1c(CCNc2nc(-c3ccc(F)cc3)cs2)nc2cc(C(F)(F)F)ccc21	-69*	-15%	?	nt	?	-10%
Cc1cccc(NC(=O)c2cc(-c3ccc4c(c3)OCCO4)on2)c1	nt	nt	?	nt	23µM*	nt
COc1ccc(CCN(C(=O)C(F)(F)F)C(C(=O)NC2CCCCC2)c2ccc(C)s2)cc1OC (stereo unspecified)	4	8%	9.2µM*	-4%	12µM*	11%
COc1ccc(-n2nc(C(=O)NCC(=O)N3CCC(C)CC3)c3ccccc3c2=O)cc1Cl	-6	-5%	?	?	?	-7%
Cc1cccc(CNC(=O)c2ccc(NC(=O)N3CCSc4ncccc43)cc2)c1	nt	nt	-35%	nt	-7%	nt
Cc1[nH]nc2c1C(c1ccc(-c3ccc(Cl)cc3)o1)C(C#N)=C(N)O2 (stereo unspecified)	-101*	?	?	?	13µM*	?
O=[N+]([O-])c1ccc(N2CCN(CC3CCCCC3)CC2)cc1	31	-10%	?	-5%	?	-14%

High-throughput results: PubChem BioAssay, National Center for Advancing Translational Sciences (NCATS)
